According to PubChem BioAssay (NCATS):
Results filed as inconclusive are left out. Where a call stands in place of a potency, no number is given. Values without a mark were called inactive. Activity calls are given as the source filed them. The call rests on the fitted dose curve; in most records, active means well fitted curve in the direction sought with a large enough effect; inconclusive means small, poorly fitted or top-dose-only effect, or another doubt; inactive means no such curve, though single readings can be large; an effect the other way counts as inactive or inconclusive.

How the values were obtained:
HaCat = experiment: Cytotoxic Profiling of Annotated Libraries Using Quantitative High-Throughput Screening (AID 1296008); conditions: Five cell lines viability, CellTiter-Glo ATP luminescence, 48-72 h; max response: stronger effect = lower value; further: nearly all actives have a fitted effect of over 60% in size
Method in brief: (§1)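 Cells exposed to compounds for 48 or 72 hr at 37 degrees Celsius. Viability read as ATP-coupled luminescence with CellTiter-Glo after 10 min at room temperature.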

KB-3-1 = experiment: as above; conditions: Five cell lines viability, CellTiter-Glo ATP luminescence, 48-72 h; max response: stronger effect = lower value
Method in brief: as §1

NIH3T3 = experiment: as above; conditions: Five cell lines viability, CellTiter-Glo ATP luminescence, 48-72 h; max response: stronger effect = lower value
Method in brief: as §1

C33A = experiment: Primary qHTS to identify gynecologic anti-cancer compounds using libraries of approved drugs and bioactive compounds (AID 1345084); conditions: Gynecologic cancer cell panel viability, ATPlite luminescence, 48 h; series mostly up to 57.5 µM; further: nearly all actives have a fitted effect of over 55% in size
Method in brief: (§2)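 48 h compound exposure at 37 C, 5% CO2; five-point qHTS. ATPlite luminescence readout of cell ATP.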

CASKI = experiment: as above; conditions: Gynecologic cancer cell panel viability, ATPlite luminescence, 48 h; series mostly up to 57.5 µM
Method in brief: as §2

Es-2 = experiment: as above; conditions: Gynecologic cancer cell panel viability, ATPlite luminescence, 48 h; series mostly up to 57.5 µM
Method in brief: as §2

HeLa = experiment: as above; conditions: Gynecologic cancer cell panel viability, ATPlite luminescence, 48 h; series mostly up to 57.5 µM
Method in brief: as §2

Hek293T = experiment: as above; conditions: Gynecologic cancer cell panel viability, ATPlite luminescence, 48 h, control line for the selectivity index; series mostly up to 57.5 µM
Method in brief: as §2

JEG-3 = experiment: as above; conditions: Gynecologic cancer cell panel viability, ATPlite luminescence, 48 h; series mostly up to 57.5 µM
Method in brief: as §2

OV90 = experiment: as above; conditions: Gynecologic cancer cell panel viability, ATPlite luminescence, 48 h; series mostly up to 57.5 µM
Method in brief: as §2

CAOV3 = experiment: as above; conditions: Gynecologic cancer cell panel viability, ATPlite luminescence, 48 h; series mostly up to 57.5 µM
Method in brief: as §2
Potency means the concentration at half of the fitted maximal effect.

SMILES: C/C1=C\CCC(C)CCO[C@@H]2O[C@H](CO[C@@H]3OC[C@H](O)[C@H](O)[C@H]3OC1=O)[C@@H](O)[C@H](O)[C@H]2O (stereo partly specified)
- max response (HaCat): -12.1%
- outcome (KB-3-1): inactive
- max response (NIH3T3): -2.67%
- Potency (C33A): inactive
- Potency (CASKI): inactive
- Potency (Es-2): inactive
- Potency (HeLa): inactive
- Potency (Hek293T): inactive
- Potency (JEG-3): inactive
- Potency (OV90): inactive

SMILES: CCC(O)(C(=O)OCc1ccccc1NC(=O)CCC(=O)O)C(C)O (stereo unspecified)
- max response (HaCat): -3.62%
- outcome (KB-3-1): inactive
- max response (NIH3T3): -2.36%
- Potency (C33A): inactive
- Potency (CASKI): inactive
- Potency (Es-2): inactive
- Potency (HeLa): inactive
- Potency (Hek293T): inactive
- Potency (JEG-3): inactive
- Potency (OV90): inactive

SMILES: O=C1C=CC(O)(/C=C/C(=O)OC[C@H]2O[C@@H](Oc3ccc(O)cc3)[C@H](O)[C@@H](O)[C@@H]2O)C=C1
- max response (HaCat): 4.51%
- max response (KB-3-1): -7.33%
- max response (NIH3T3): -0.599%
- Potency (C33A): inactive
- Potency (CASKI): inactive
- Potency (Es-2): inactive
- Potency (HeLa): inactive
- Potency (Hek293T): inactive
- Potency (JEG-3): inactive
- Potency (OV90): inactive

SMILES: COc1ccc(CC2NCCc3c2[nH]c2ccc(C)cc32)cc1OC (stereo unspecified)
- max response (HaCat): -6.85%
- max response (KB-3-1): -15.3%
- max response (NIH3T3): -1.6%
- Potency (C33A): inactive
- Potency (CASKI): inactive
- Potency (Es-2): inactive
- Potency (HeLa): inactive
- Potency (Hek293T): inactive
- Potency (JEG-3): inactive
- Potency (OV90): inactive

SMILES: NC1CCC(Nc2cc(-c3cccc(NCc4cccc(F)c4)n3)c(Cl)cn2)CC1 (stereo unspecified)
- Potency (HaCat): 1.03 µM (active)
- Potency (KB-3-1): 0.366 µM (active)
- Potency (NIH3T3): 1.16 µM (active)
- Potency (C33A): 1.26 µM (active)
- Potency (CASKI): 0.891 µM (active)
- Potency (Es-2): 0.708 µM (active)
- Potency (HeLa): 0.355 µM (active)
- Potency (Hek293T): 1 µM (active)

SMILES: C[C@@H]1CC[C@]2(C(=O)O)CC[C@]3(C)C(=CCC4[C@@]5(C)CC[C@H](O)C(C)(C)C5C(O)C[C@]43C)[C@@H]2[C@]1(C)O (stereo partly specified)
- max response (HaCat): -8.55%
- max response (KB-3-1): 7.38%
- max response (NIH3T3): -6.6%
- Potency (C33A): inactive
- Potency (CASKI): inactive
- Potency (Es-2): inactive
- Potency (HeLa): inactive
- Potency (Hek293T): inactive
- Potency (JEG-3): inactive
- Potency (OV90): inactive

SMILES: C[C@@H]1O[C@@H](O[C@H]2[C@H](O)[C@@H](O)[C@H](OC[C@H]3O[C@@H](OC(=O)[C@]45CCC(C)(C)C[C@H]4C4=CCC6[C@@]7(C)CC[C@H](O[C@@H]8OC[C@H](O)[C@H](O[C@@H]9O[C@H](CO)[C@@H](O)[C@H](O)[C@H]9O)[C@H]8O)[C@@](C)(CO)C7CC[C@@]6(C)[C@]4(C)CC5)[C@H](O)[C@@H](O)[C@@H]3O)O[C@@H]2CO)[C@H](O)[C@H](O)[C@H]1O (stereo partly specified)
- max response (HaCat): -0.978%
- max response (KB-3-1): 8.88%
- max response (NIH3T3): -6.93%
- activity change, negative = cytotoxicity (C33A): 0.512% [at 6.55 µM]
- activity change, negative = cytotoxicity (CASKI): -0.125% [at 6.55 µM]
- activity change, negative = cytotoxicity (Es-2): -1.94% [at 6.55 µM]
- activity change, negative = cytotoxicity (HeLa): 8.6% [at 6.55 µM]
- activity change, negative = cytotoxicity (Hek293T): -5.57% [at 6.55 µM]
- activity change, negative = cytotoxicity (JEG-3): 16.9% [at 6.55 µM]
- activity change, negative = cytotoxicity (OV90): 13.6% [at 6.55 µM]

SMILES: Cc1cccc(Oc2cnc(=O)[nH]c2)c1
- max response (HaCat): -9.89%
- max response (KB-3-1): 3.8%
- max response (NIH3T3): -28.2%
- Potency (C33A): inactive
- Potency (CASKI): inactive
- Potency (Es-2): inactive
- Potency (HeLa): inactive
- Potency (Hek293T): inactive
- Potency (JEG-3): inactive
- Potency (OV90): inactive

SMILES: C=C1C[C@]23C[C@H]1[C@@H](O)C[C@H]2[C@@]12C=C[C@H](O)[C@@](C)(C(=O)O1)[C@H]2[C@@H]3C(=O)O
- max response (HaCat): -32.5%
- max response (KB-3-1): -2.31%
- max response (NIH3T3): 0.227%
- Potency (C33A): inactive
- Potency (CASKI): inactive
- Potency (Es-2): inactive
- Potency (HeLa): inactive
- Potency (Hek293T): inactive
- Potency (JEG-3): inactive
- Potency (OV90): inactive

SMILES: C[C@@H]1O[C@@H](O[C@@H]2[C@@H](O[C@@H]3O[C@@H](C)[C@H](O[C@@H]4OC[C@H](O)[C@H](O[C@@H]5OC[C@@H](O)[C@H](O)[C@H]5O)[C@H]4O)[C@@H](O[C@@H]4OC[C@](O)(CO)[C@H]4O)[C@H]3O)[C@H](OC(=O)[C@]34CCC(C)(C)C[C@H]3C3=CCC5[C@@]6(C)C[C@H](O)[C@H](O[C@@H]7O[C@H](CO[C@@H]8OC[C@H](O)[C@H](O)[C@H]8O)[C@@H](O)[C@H](O)[C@H]7O)C(C)(C)C6CC[C@@]5(C)[C@]3(C)C[C@H]4O)OC[C@H]2O)[C@H](O)[C@H](O)[C@H]1O (stereo partly specified)
- max response (HaCat): 0.757%
- max response (KB-3-1): 9.59%
- max response (NIH3T3): 0.953%
- activity change, negative = cytotoxicity (C33A): -0.354% [at 6.55 µM]
- activity change, negative = cytotoxicity (CASKI): -5.17% [at 6.55 µM]
- activity change, negative = cytotoxicity (Es-2): 0.628% [at 6.55 µM]
- activity change, negative = cytotoxicity (HeLa): 4.56% [at 6.55 µM]
- activity change, negative = cytotoxicity (Hek293T): -4.92% [at 6.55 µM]
- activity change, negative = cytotoxicity (JEG-3): -6.81% [at 6.55 µM]
- activity change, negative = cytotoxicity (OV90): 10.7% [at 6.55 µM]

SMILES: COc1ccc(C(=O)n2c(C)c(Cc3cccc(O[C@@H](C)C(=O)O)c3)c3cc(OC(F)(F)F)ccc32)cc1
- max response (HaCat): -6.22%
- max response (KB-3-1): 0.537%
- max response (NIH3T3): 2.93%
- Potency (C33A): inactive
- Potency (CASKI): inactive
- Potency (Es-2): inactive
- Potency (HeLa): inactive
- Potency (Hek293T): inactive
- Potency (JEG-3): inactive
- Potency (OV90): inactive

SMILES: CO[C@H]1C[C@@H]2CC[C@@H](C)[C@@](O)(O2)C(=O)C(=O)N2CCCC[C@H]2C(=O)O[C@H]([C@H](C)C[C@@H]2CC[C@@H](OP(C)(C)=O)[C@H](OC)C2)CC(=O)[C@H](C)/C=C(\C)[C@@H](O)[C@@H](OC)C(=O)[C@H](C)C[C@H](C)/C=C/C=C/C=C/1C
- max response (HaCat): -0.379%
- max response (KB-3-1): 3.84%
- max response (NIH3T3): -16.2%
- Potency (C33A): inactive
- Potency (CAOV3): inactive
- Potency (Es-2): inactive
- Potency (HeLa): inactive
- Potency (JEG-3): inactive

SMILES: C[C@@H]1CC[C@]2(C(=O)OC3OC(CO)C(O)C(O)C3O)CC[C@]3(C)C(=CCC4[C@@]5(C)CC[C@H](O)[C@](C)(C(=O)O)C5CC[C@]43C)C2[C@]1(C)O (stereo partly specified)
- max response (HaCat): -8.63%
- max response (KB-3-1): 4.37%
- max response (NIH3T3): -0.137%
- Potency (C33A): inactive
- Potency (CASKI): inactive
- Potency (Es-2): inactive
- Potency (HeLa): inactive
- Potency (Hek293T): inactive
- Potency (JEG-3): inactive
- Potency (OV90): inactive
